The list is not random: actives were taken first. Their share in the collection is about 2.9%.
ADAM17 inh: inhibitors of human ADAM17 | inhibition, % at 6.95 µM | hit rate 0.83% among 370,000 | P78536 | AID 720648 | recombinant ADAM17, EDANS/DABCYL FRET peptide cleavage;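 active = inhibition above the mean of compounds lying between control limits plus 3 SD, set per campaign, cut at about 8.5% in these data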;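 note: 0% = DMSO-only wells as the low control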
ADAM10 inh: ADAM10 inhibition, QFRET primary screen. hit rate 0.62% among 370,000. O14672. inhibition, % at 7 µM. recombinant ADAM10, EDANS/DABCYL FRET peptide cleavage, 3 h;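 active = inhibition above a per-campaign cutoff equal to the mean of compounds falling between control-based bounds plus 3 SD, cut at about 20% in these data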;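 note: 0% = DMSO wells while the 100% control is not disclosed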
KLK7 zymogen act: activators of human kallikrein-7 zymogen; activation, % at 7 µM; P49862; purified proKLK7, EDANS-DABCYL substrate fluorescence; 100% is mature enzyme control, 0% vehicle; hit rate 0.9% among 370,000;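 active = activation above the mean of all tested compounds plus 3 SD, computed per campaign excluding outliers beyond control limits, cut at about 13% in these data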
Target sequence (P49862 whole entry, looked up): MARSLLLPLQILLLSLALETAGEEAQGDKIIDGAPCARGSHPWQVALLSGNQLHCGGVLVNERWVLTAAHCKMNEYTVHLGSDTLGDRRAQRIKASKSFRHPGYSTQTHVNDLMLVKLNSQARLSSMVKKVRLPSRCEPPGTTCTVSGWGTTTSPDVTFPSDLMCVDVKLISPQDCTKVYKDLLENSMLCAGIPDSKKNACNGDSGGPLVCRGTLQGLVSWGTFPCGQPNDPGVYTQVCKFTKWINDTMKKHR
PLCb3 inh: blocks human PLC-beta3 enzyme activity; Q01970; Purified PLC-beta3, fluorogenic substrate, fluorescence; inhibition, % at 12.2 µM; hit rate 0.18% among 370,000; in the data active = inhibition above about 11%;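 note: 0% = median of compound wells on plate and 100% = full blocker control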
PLC-gamma1 inh: blocks human PLC-gamma1 enzyme activity; P19174; purified PLC-gamma1, fluorogenic substrate, fluorescence; inhibition, % at 12.2 µM; hit rate 0.84% among 370,000; in the data active = inhibition above about 9.5%
ADAM10 confirm: human ADAM10 inhibition, confirmation; shares compounds with ADAM10 inh; ADAM10 QFRET peptide cleavage, EDANS fluorescence; inhibition, % at 6.95 µM; hit rate 1% among 2,100; AID 743208;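 active = inhibition above about 20% chosen separately for each screening run, limit read from the data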;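 note: 0% = DMSO wells and 100% = marimastat wells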
ADAM17 counter: ADAM17 inhibition, counter-screen for ADAM10 exosite hits; ADAM17 QFRET peptide cleavage, EDANS fluorescence; shares compounds with ADAM10 inh; hit rate 0.5% among 2,100; inhibition, % at 6.95 µM;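 active = mean triplicate inhibition above the solvent-only control wells' mean plus 3 SD, cut at about 12% in these data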;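 note: 0% = DMSO wells and 100% = marimastat wells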
ADAM10 ctr: inhibits human ADAM10 in ADAM17 exosite counter-screen | shares compounds with ADAM17 inh | recombinant ADAM10, EDANS/DABCYL FRET peptide cleavage, 3 h | inhibition, % at 6.95 µM | hit rate 47% among 2,900 | AID 743256;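 active = mean inhibition over the triplicate runs exceeds the activity threshold set in the earlier primary screen, cut at about 20% in these data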;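 note: 0% = DMSO wells and 100% = marimastat wells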
ADAM17 confirm: confirmation of inhibitors of human ADAM17. hit rate 65% among 2,900. inhibition, % at 6.95 µM. AID 743257. shares compounds with ADAM17 inh. recombinant ADAM17, EDANS/DABCYL QFRET peptide cleavage;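 active = mean inhibition across replicates above the hit cutoff set in the primary screen, cut at about 8.5% in these data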;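 note: 0% = DMSO wells and 100% = marimastat wells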
Numbers without * were called inactive; · = no result shown.

SMILES	ADAM17 inh	ADAM10 inh	KLK7 zymogen act	PLCb3 inh	PLC-gamma1 inh	ADAM10 confirm	ADAM17 counter	ADAM10 ctr	ADAM17 confirm
Cc1ccc(S(=O)(=O)Nc2ccc(NC(=O)Nc3cccc(C(F)(F)F)c3)cc2)cc1	22*	41*	0	9	9	9	3	43*	19*
COc1ccc(NC(=O)C(OC(=O)c2cnc(C)cn2)c2ccccc2)cc1Cl (stereo unspecified)	0	1	0	0	9	·	·	·	·
COc1cc2c(c(OC)c1OC)C(=O)CC2	-3	-2	0	-8	4	·	·	·	·
COC(=O)c1c(NC(=O)Cn2nc(C(F)F)cc2C(F)F)sc(C)c1C	3	13	0	0	2	·	·	·	·
COc1ccc(C(=O)NC(=S)Nc2ccc(Cc3ccncc3)cc2)cc1	9.0*	36*	0	4	2	3	1	23*	11*
Cc1cc(C)n(Cc2ccc(NC(=O)c3ccc(COc4ccccc4Br)cc3)cc2)n1	11*	29*	-1	-7	-2	10	4	17	12*
Cc1cc(Nc2ccccc2)nc(-c2ccccc2O)n1	-6	-17	2	-306	-247	·	·	·	·
COC(=O)Cc1c(O)ccn(C2CC2)c1=O	-1	2	0	-3	5	·	·	·	·
COc1ccc(-c2c(C)oc3ccc(C)cc23)cc1	-3	-4	0	0	0	·	·	·	·
C=CCC[C@H](Cc1ccc(F)cc1)C(=O)OC[C@H](Cc1c[nH]c2ccccc12)NC(=O)[C@@H](CC=C)CC(=O)N(CCO)Cc1ccccc1	14*	27*	0	2	3	9	3	40*	20*
O=C(Cc1cccc2ccccc12)Nc1ccc(OC(F)F)c(Cl)c1	9.9*	23*	0	1	7	6	2	30*	20*
COc1ccc(CCNC(=O)Nc2nnc([C@@H]3C[C@H](O)[C@@H](CO)O3)s2)cc1OC	-4	-14	1	1	2	·	·	·	·
O=C(OC1CCOC1=O)c1cc(-c2ccc(Br)cc2)nc2ccccc12 (stereo unspecified)	-4	-17	0	-12	6	·	·	·	·
CCCC1=Nc2cc(C(=O)NCCCOC(C)C)ccc2Sc2ccccc21	8	21*	0	2	7	7	2	·	·
COc1cc(OC)cc(C(=O)NC2CCN(Cc3nnnn3Cc3ccc(F)cc3)CC2)c1	-2	-6	1	-3	-1	·	·	·	·
FC(F)(F)c1cccc(NC(=S)NCc2ccc(Cl)cc2)c1	9.1*	22*	1	0	2	3	2	26*	15*
Cn1nc(C(=O)NC2CCCCCC2)ccc1=O	-4	-4	0	-4	-1	·	·	·	·
O=C(CSc1nnc(-c2ccco2)c(-c2ccco2)n1)c1ccccc1	9.0*	27*	-1	-50	-38	4	2	-11	-1
COc1ccc(S(=O)(=O)N2CCN(CC(=O)Nc3ccccc3Cl)CC2)cc1	-7	-8	-1	-2	6	·	·	·	·
CCc1cc(CNC(=O)C2CCC(=O)N(Cc3cccc(F)c3)C2)on1 (stereo unspecified)	-2	-10	0	-7	1	·	·	·	·
COC(=O)[C@]12C[C@H](CC(=O)NCc3ccc(OC)c(OC)c3)C(=O)N(Cc3cccc4ccccc34)C1=C[C@H](C(C)(C)C)O[C@@H]2C	8.8*	20*	1	5	3	7	3	29*	22*
Cc1ccc(C)c(OCCC(=O)OCC(=O)Nc2cc(S(=O)(=O)N3CCCCC3)ccc2C)c1	11*	25*	0	-3	1	6	2	45*	21*
CC(C)C1C(=O)N(Cc2cn(CCC3OCCO3)nn2)CCS(=O)(=O)N1Cc1ccc(-c2ccc(F)cc2Cl)cc1 (stereo unspecified)	10*	24*	0	2	4	6	2	33*	17*
O=C(COC(=O)c1cccc(S(=O)(=O)N2CCOCC2)c1)Nc1nc(-c2ccccc2Cl)cs1	16*	37*	0	10	8	10	4	35*	17*
COc1ccc(C(O)c2ncc(-c3cccc(C(F)(F)F)c3)[nH]2)cc1F (stereo unspecified)	4	6	0	0	3	·	·	·	·
SMILES	ADAM17 inh	ADAM10 inh	KLK7 zymogen act	PLCb3 inh	PLC-gamma1 inh	ADAM10 confirm	ADAM17 counter	ADAM10 ctr	ADAM17 confirm
S=C1Nc2ccccc2CS1	-5	-5	0	2	1	·	·	·	·
COc1ccc(CCN2C(=O)c3[nH]nc(-c4ccccc4O)c3C2c2cccc(Cl)c2)cc1 (stereo unspecified)	14*	36*	0	-2	4	11	5	41*	17*
O=C1NC(Cc2ccccc2)c2nc3ccccc3c(=O)n2-c2cc(Cl)ccc21 (stereo unspecified)	17*	25*	1	6	9	4	1	23*	12*
COc1ccc(C(=S)N2CCNCC2)cc1	-1	-10	0	4	1	·	·	·	·
COCCn1c(SCC(=O)Nc2ccccc2OC)nc2ccccc2c1=O	-3	1	0	-7	1	·	·	·	·
CCOc1ccc(C(=O)CCC(=O)Nc2ccc(C)c(S(=O)(=O)N3CCCCC3)c2)cc1	9.1*	28*	0	-1	2	6	3	27*	13*
COc1cc(F)ccc1-c1csc(C(O)c2ccc(F)c(F)c2)n1 (stereo unspecified)	6	12	0	-6	-1	·	·	·	·
Cc1cc(C)n(CCc2nc(-c3ccc(F)cc3)cs2)n1	-3	-3	0	1	-2	·	·	·	·
Cc1ccc(NC(=O)NNC(=O)Cn2nc(-c3ccccc3)c(-c3ccccc3)c(C#N)c2=O)cc1	20*	20*	0	1	-4	8	3	14	15*
CCn1c(SCC(=O)N/N=C/C=C/c2ccccc2[N+](=O)[O-])nnc1-c1ccc(Cl)cc1	-3	-3	0	0	0	·	·	·	·
O=C(Nc1ccc(OC(F)F)cc1)Nc1cccc(C(F)(F)F)c1	10*	25*	0	1	3	2	0	31*	16*
CC1(C)Oc2ccc3ccc(=O)oc3c2C(N2CCCCC2)C1O (stereo unspecified)	-37	-191	0	-56	-43	·	·	·	·
